PubChem BioAssay (NCATS)
Records with an inconclusive call do not appear. Calls of active or inactive are those of the source. Unless noted, calls come from the whole dose curve; as a rule, active = well fitted curve in either direction with a large enough effect (not every such curve was filed as active); inconclusive = small, poorly fitted or top-dose-only effect, or another doubt; inactive = flat fitted curve, though single readings scatter.

Tests used:
[1] = target: Lysosomal acid glucosylceramidase (Homo sapiens) (UniProt P04062); test: Glucocerebrosidase-p2 (AID 348; in the data active = potency below about 10 µM; note: potency is the fitted concentration of half-maximal effect); details: purified GBA, blue fluorogenic substrate, 40 min
Procedure, shortened: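 Compounds titrated from 0.6 nM upwards against 0.2 nM enzyme in pH 5.9 citric acid/KH2PO4, taurocholate, tween-20; blue fluorogenic substrate 80 uM, 40 min room temperature, stopped and read Ex 365/Em 440 for AC50.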

[2] = AP1 Signaling Pathway (AID 357); details: ME-180 AP-1-bla reporter, EGF-induced, beta-lactamase ratio, 5 h; at 7.69 µM (top of the series) unless noted; note: % is set by controls: 0 for no effect and ±100 for the full control effect
Procedure, shortened: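 AP-1-bla ME-180 cells with beta-lactamase reporter under AP-1 response element, stimulated with EC50 EGF; compounds titrated, 5 hours at 37 degrees Celsius. CCF4 read at 460/530 nm ratio; positive and negative modulators judged by AC50.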

[3] = target: Cytochrome P450 1A2 (Homo sapiens) (UniProt P05177); test: p450-cyp1a2 (AID 410; calls by dose curve; note: potency is the fitted concentration of half-maximal effect;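 for activity change, negative = inhibition: -100% = full effect of reference inhibitor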); details: recombinant CYP1A2, luciferin-ME demethylation, luminescence; series mostly up to 57 µM
Procedure, shortened: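 Human CYP1A2 (20nM) demethylated Luciferin-ME at its Km (100uM) in 100mM KPO4. After 10 min compound preincubation, NADPH regeneration ran the reaction 60 min at room temperature. Luciferin was read by luminescence, normalized to 57 uM furafylline.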

[4] = NFAT Signaling Pathway (AID 444); details: Jurkat NFAT-bla M1, carbachol, beta-lactamase ratio, 5 h; at 7.69 µM (top of the series) unless noted;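 note: carbachol stimulus at about its EC50 of 1 µM final; % is set by controls: 0 for no effect and ±100 for the full control effect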
Procedure, shortened: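 Read-out: CCF4 FRET ratio (460 nm/530 nm) after 1 h RT dye loading, used for %activity and AC50 from titration series. Cells: Jurkat NFAT-β-lactamase/M1 line, treated with compound plus 1 uM carbachol for 5 h, 37 °C.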

[5] = Stat Signaling Pathway (AID 446); details: ME-180 SIE beta-lactamase reporter, IL-6 stimulated, 5 h; at 7.69 µM (top of the series) unless noted;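 note: ME-180 cervical cancer cells given 40 pM IL-6 alongside compound; SIE-controlled beta-lactamase reporter measured as 460/530 nm FRET emission ratio; % is set by controls: 0 for no effect and ±100 for the full control effect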
Procedure, shortened: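 Reporter line: ME-180 cervical carcinoma, SIE-beta-lactamase. Treatment: compound with 40 pM IL-6, 5 hrs, 37 C, in low-serum OPTI-MEM with 10 mM HEPES pH 7.3. Detection: 460/530 nm fluorescence.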

[6] = target: Glucocorticoid receptor (Homo sapiens) (UniProt P04150); test: GR-EFC Redistribution (AID 451; calls by dose curve; note: potency is the fitted concentration of half-maximal effect); details: CHO-K1 GR-EFC translocation, beta-gal luminescence, 2 h
Procedure, shortened: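 Translocation of GR-ED fusion to nuclear EA restores b-gal, read by luminescence after 1 h room-temperature detection. Engineered CHO-K1 biosensor cells, 1,000/well, exposed 2 h at 37 C to titrations up to 46 uM final.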

[7] = target: Mitogen-activated protein kinase 10 (Mus musculus) (UniProt Q61831); test: JNK3 AlphaScreen Assay (AID 530); details: JNK3 lysate, c-Jun phosphorylation; series mostly up to 57.1 µM;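 note: kinase came from lysate of stimulated human HepG2 cells; signal reports phosphorylation of biotinylated GST-cJun 1-79 at Ser73 with 10 µM ATP; % is set by controls: 0 for no effect and ±100 for the full control effect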
Procedure, shortened: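 Room-temperature AlphaScreen kinase assay; pre-activated HepG2 lysate as JNK3 source, biotin-GST-cJun(1-79) substrate, 10 uM ATP, compound 15 min preincubation.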

[8] = target: 3',5'-cyclic-AMP phosphodiesterase 4B (Homo sapiens) (UniProt Q07343); test: qHTS Assay for Inhibitors of PDE-IV (AID 607; active = well fitted activation curve with a large enough effect in the main read-out, with a control signal flat, not every such curve was filed as active; note: % of control where 0% means no effect); details: HEK293 ACTOne CNG channel cells, membrane potential fluorescence; series mostly up to 22.9 µM
Procedure, shortened: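 Cell-based read-out of cAMP via a modified cyclic nucleotide-gated channel and membrane potential dye (535/590 nm) in HEK293 cells expressing PDE4 endogenously. Compounds tested up to 22.9 uM final; 100 uM RO 20-1724 reference.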

[9] = target: Cytochrome P450 3A4 (Homo sapiens) (UniProt P08684); test: qHTS Assay for Activators of Cytochrome P450 3A4 (AID 885; active = well fitted curve in the direction sought with a large enough effect; an effect the other way counts as inactive or inconclusive; note: nearly all actives have a fitted effect of over 65% in size; note: potency is the fitted concentration of half-maximal effect); details: recombinant CYP3A4, Luciferin-PPXE luminescence, 60 min; series mostly up to 57.1 µM
Procedure, shortened: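 Signal was normalized against complete inhibition by 57 uM ketoconazole. The reaction used 20nM CYP3A4 with 25uM Luciferin-PPXE, 10-min compound preincubation and a 60-min NADPH-supported step at RT.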

[10] = Primary qHTS for small molecule stabilizers of the endoplasmic reticulum resident proteome: Secreted ER Calcium Modulated Protein (SERCaMP) assay (AID 1508630; active = well fitted curve in the direction sought with a large enough effect; an effect the other way counts as inactive or inconclusive; note: % is set by controls: 0 for no effect and ±100 for the full control effect); details: SH-SY5Y GLuc-SERCaMP (Gaussia luciferase released on ER calcium loss) secretion, thapsigargin, luminescence; series mostly up to 38.4 µM
Procedure, shortened: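 GLuc-SERCaMP-expressing SH-SY5Y cells, pretreated 16 h with compound, are challenged with thapsigargin to empty ER calcium stores; after 4 h, coelenterazine is added directly to the medium and luminescence is imaged.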

[11] = target: Cytochrome P450 3A4 (Homo sapiens) (UniProt P08684); test: qHTS Assay for Inhibitors and Substrates of Cytochrome P450 3A4 (AID 884; active = well fitted curve in the direction sought with a large enough effect; an effect the other way counts as inactive or inconclusive; note: nearly all actives have a fitted effect of over 50% in size; note: potency is the fitted concentration of half-maximal effect); details: recombinant CYP3A4, Luciferin-PPXE luminescence; series mostly up to 57.1 µM
Procedure, shortened: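 20 nM human CYP3A4 with 25 uM Luciferin-PPXE (at KM) in 200 mM KPO4, preincubated 10 min with compound; NADPH regeneration started a 60 min RT reaction. Luciferin detected by luminescence, normalized to 57 uM ketoconazole as full inhibition.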

[12] = target: Cytochrome P450 2C9 (Homo sapiens) (UniProt P11712); test: qHTS Assay for Inhibitors and Substrates of Cytochrome P450 2C9 (AID 883; active = well fitted curve in the direction sought with a large enough effect; an effect the other way counts as inactive or inconclusive; note: potency is the fitted concentration of half-maximal effect; nearly all actives have a fitted effect of over 60% in size); details: recombinant CYP2C9, luciferin-H luminescence, 60 min; series mostly up to 57.1 µM
Procedure, shortened: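 Inhibition of CYP2C9 is scored as loss of luminescence, with 57uM sulphaphenazole defining 100% inhibition. Substrate Luciferin-H is used at 100uM, equal to its KM; enzyme at 10nM in 25mM KPO4, 60 min at 37C with NADPH regeneration.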

[13] = qHTS Assay for Identification of Small Molecule Agonists for Hypoxia Response Element Signaling Pathway (AID 914; active = well fitted activation curve with a large enough effect in the signal ratio, with a control signal flat, not every such curve was filed as active; the % refers to the signal ratio; note: % of control where 0% means no effect); details: ME-180 (cervical carcinoma) HRE-bla reporter, beta-lactamase ratio, CoCl2, 17 h; activation: hits give high values
Procedure, shortened: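 Read-out: CCF4 FRET ratio of 460nm to 530nm emission (excitation 405nm) after 2.5 hours at room temperature, taken from HRE-bla ME-180 cells that had been exposed to compound and EC50 CoCl2 for 17 hours.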

[14] = target: Glucocorticoid receptor (Homo sapiens) (UniProt P04150); test: GR-GFP Redistribution (AID 450;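 active = compounds whose dose series gives a full or clear partial fitted curve of increased nuclear translocation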; note: potency is the fitted concentration of half-maximal effect); details: U2OS GR-GFP nuclear translocation, laser cytometry, 2 h
[15] = Confirmation and Secondary Assay for Modulators of Hemoglobin Beta Chain Splicing at IVS2 654 locus (AID 910; active = well fitted curve in the direction sought with a large enough effect; an effect the other way counts as inactive or inconclusive;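 note: HeLa cells stably carrying EGFP split by mutant beta-globin IVS2-654 intron; per-well total GFP intensity by laser scanning cytometry after 2-day treatment; % of control where 0% means no effect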); details: HeLa EGFP-654 splicing reporter, GFP fluorescence, 48 h; series mostly up to 38.3 µM
Procedure, shortened: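 Readout: per-well total peak green fluorescence (488 nm ex, 500–520 nm em) from objects 5–250 µm, reflecting correct splicing of an EGFP-654 reporter. Compounds were applied for 2 days at 37 °C to overnight-plated HeLa EGFP-654 cells; controls were DMSO and 500 nM IVS2-654 PNA.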

[16] = target: Cytochrome P450 2C19 (Homo sapiens) (UniProt P33261); test: qHTS Assay for Inhibitors and Substrates of Cytochrome P450 2C19 (AID 899; active = well fitted curve in the direction sought with a large enough effect; an effect the other way counts as inactive or inconclusive; note: potency is the fitted concentration of half-maximal effect; nearly all actives have a fitted effect of over 60% in size); details: recombinant CYP2C19, luciferin-H EGE luminescence; series mostly up to 57.1 µM
Procedure, shortened: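 5nM enzyme + 10uM Luciferin-H EGE (=KM), 50mM KPO4; cpd pin-transferred, 10 min 37C; NADPH regen, 60 min 37C; stopped w/ luciferin detection reagent, 20 min; luminescence. Normalized to 57uM ketoconazole (AC100).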

[17] = target: Ubiquitin carboxyl-terminal hydrolase 1 (Homo sapiens) (UniProt O94782); test: Inhibitors of USP1/UAF1: Pilot qHTS (AID 504865; active = well fitted curve in the direction sought with a large enough effect; an effect the other way counts as inactive or inconclusive; note: potency is the fitted concentration of half-maximal effect; nearly all actives have a fitted effect of over 35% in size); details: purified USP1/UAF1, Ub-rhodamine cleavage fluorescence; series mostly up to 54.9 µM
Procedure, shortened: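 In 50mM HEPES pH 7.8 containing 0.5mM EDTA, 1mM TCEP, 0.1 mg/ml BSA and 0.01% Tween-20, 1nM USP1/UAF1 is exposed to compound for 15 min, then Ub-Rho (150nM final) is added and fluorescence is read over time.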

Chain of Lysosomal acid glucosylceramidase (Homo sapiens) (P04062 whole entry, looked up): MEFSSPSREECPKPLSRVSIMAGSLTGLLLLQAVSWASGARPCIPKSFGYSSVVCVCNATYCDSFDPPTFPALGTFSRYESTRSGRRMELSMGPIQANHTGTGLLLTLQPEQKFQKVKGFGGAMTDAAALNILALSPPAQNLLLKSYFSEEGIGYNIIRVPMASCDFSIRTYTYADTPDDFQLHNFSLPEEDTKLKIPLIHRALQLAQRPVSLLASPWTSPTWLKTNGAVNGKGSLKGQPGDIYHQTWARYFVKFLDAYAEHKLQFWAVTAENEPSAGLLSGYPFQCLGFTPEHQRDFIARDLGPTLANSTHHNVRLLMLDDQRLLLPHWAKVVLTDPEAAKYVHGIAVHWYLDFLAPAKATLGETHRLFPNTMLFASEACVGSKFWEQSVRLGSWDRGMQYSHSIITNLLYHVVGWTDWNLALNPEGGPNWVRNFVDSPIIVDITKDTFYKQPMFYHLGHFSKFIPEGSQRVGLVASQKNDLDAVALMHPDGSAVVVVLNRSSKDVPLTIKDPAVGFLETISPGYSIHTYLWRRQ
Chain of Cytochrome P450 3A4 (Homo sapiens) (P08684 whole entry, looked up): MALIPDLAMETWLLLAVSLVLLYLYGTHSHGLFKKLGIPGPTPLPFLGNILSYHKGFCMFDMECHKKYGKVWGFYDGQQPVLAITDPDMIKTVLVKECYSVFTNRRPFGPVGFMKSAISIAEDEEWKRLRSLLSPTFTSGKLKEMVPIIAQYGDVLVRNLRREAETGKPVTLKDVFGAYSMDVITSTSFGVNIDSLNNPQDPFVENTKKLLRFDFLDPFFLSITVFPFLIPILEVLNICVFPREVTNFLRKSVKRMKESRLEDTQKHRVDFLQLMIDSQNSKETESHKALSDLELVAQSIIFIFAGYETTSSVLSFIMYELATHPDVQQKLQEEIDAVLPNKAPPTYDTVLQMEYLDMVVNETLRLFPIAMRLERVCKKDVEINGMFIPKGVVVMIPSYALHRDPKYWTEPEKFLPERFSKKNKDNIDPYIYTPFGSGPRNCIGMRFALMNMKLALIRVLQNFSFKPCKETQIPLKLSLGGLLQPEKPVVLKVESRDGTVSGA
Chain of 3',5'-cyclic-AMP phosphodiesterase 4B (Homo sapiens) (Q07343 whole entry, looked up): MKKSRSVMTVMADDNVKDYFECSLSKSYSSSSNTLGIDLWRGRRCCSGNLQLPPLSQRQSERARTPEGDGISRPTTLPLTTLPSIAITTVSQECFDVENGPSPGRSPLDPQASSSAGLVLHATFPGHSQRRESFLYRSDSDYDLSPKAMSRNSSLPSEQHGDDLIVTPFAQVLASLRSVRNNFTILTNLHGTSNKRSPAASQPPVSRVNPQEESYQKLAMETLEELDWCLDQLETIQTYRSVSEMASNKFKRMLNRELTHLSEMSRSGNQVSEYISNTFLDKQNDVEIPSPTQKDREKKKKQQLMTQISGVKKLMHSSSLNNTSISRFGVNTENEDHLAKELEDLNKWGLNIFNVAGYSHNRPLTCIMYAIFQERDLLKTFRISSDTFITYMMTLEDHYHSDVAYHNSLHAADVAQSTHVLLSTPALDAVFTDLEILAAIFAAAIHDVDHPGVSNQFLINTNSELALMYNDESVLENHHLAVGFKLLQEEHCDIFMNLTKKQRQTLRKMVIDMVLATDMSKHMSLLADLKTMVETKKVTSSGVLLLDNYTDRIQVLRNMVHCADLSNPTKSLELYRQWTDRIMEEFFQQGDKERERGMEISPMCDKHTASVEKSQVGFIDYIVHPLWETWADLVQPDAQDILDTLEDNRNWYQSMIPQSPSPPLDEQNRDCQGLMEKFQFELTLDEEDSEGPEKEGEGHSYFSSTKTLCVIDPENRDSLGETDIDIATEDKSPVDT
Chain of Cytochrome P450 1A2 (Homo sapiens) (P05177 whole entry, looked up): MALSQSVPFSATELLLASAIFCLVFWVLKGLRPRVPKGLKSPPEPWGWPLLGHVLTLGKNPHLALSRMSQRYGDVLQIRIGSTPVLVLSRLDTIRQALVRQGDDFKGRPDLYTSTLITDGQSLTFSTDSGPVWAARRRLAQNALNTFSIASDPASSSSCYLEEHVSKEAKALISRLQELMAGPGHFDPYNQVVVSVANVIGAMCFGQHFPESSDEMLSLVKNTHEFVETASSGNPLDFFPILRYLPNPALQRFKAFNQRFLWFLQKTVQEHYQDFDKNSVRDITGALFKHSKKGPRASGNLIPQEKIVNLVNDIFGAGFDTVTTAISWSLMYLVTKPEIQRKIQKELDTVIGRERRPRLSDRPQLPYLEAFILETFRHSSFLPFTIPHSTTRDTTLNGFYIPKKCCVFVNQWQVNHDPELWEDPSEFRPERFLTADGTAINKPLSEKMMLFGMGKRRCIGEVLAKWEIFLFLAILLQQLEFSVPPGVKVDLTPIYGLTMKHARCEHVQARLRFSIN
Chain of Glucocorticoid receptor (Homo sapiens) (P04150 whole entry, looked up, the tested form may be a part): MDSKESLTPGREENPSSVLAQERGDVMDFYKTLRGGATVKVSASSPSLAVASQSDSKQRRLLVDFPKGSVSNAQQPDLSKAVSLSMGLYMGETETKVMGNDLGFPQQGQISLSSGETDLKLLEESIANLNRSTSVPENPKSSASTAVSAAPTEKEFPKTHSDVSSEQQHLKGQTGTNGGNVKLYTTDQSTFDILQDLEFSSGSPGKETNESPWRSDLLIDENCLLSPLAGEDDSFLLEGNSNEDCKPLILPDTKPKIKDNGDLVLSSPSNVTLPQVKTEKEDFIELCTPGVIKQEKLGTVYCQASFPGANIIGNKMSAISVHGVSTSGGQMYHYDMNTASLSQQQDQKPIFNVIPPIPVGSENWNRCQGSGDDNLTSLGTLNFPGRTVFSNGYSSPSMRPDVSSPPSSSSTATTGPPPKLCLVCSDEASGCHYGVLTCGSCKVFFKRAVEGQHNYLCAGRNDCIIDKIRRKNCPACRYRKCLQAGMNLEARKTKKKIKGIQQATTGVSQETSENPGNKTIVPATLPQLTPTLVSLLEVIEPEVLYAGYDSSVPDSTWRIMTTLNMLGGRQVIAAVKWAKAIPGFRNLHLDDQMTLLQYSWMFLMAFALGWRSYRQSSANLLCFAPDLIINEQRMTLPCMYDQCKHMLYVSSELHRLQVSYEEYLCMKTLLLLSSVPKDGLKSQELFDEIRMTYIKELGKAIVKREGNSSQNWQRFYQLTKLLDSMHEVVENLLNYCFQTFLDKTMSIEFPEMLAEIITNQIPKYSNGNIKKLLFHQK
Chain of Cytochrome P450 2C9 (Homo sapiens) (P11712 whole entry, looked up): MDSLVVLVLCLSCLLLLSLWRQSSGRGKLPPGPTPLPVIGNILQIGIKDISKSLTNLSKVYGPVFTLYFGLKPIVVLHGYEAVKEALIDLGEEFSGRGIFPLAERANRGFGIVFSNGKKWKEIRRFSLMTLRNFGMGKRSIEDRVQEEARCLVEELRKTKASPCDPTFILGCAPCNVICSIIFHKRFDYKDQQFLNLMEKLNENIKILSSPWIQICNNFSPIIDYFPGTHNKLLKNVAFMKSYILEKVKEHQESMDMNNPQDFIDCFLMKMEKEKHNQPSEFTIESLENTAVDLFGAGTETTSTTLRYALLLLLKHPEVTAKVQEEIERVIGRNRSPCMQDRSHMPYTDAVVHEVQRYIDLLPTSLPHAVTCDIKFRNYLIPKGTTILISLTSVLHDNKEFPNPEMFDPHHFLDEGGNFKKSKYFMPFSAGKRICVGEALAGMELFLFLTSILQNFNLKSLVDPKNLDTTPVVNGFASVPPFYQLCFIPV
Chain of Ubiquitin carboxyl-terminal hydrolase 1 (Homo sapiens) (O94782 whole entry, looked up): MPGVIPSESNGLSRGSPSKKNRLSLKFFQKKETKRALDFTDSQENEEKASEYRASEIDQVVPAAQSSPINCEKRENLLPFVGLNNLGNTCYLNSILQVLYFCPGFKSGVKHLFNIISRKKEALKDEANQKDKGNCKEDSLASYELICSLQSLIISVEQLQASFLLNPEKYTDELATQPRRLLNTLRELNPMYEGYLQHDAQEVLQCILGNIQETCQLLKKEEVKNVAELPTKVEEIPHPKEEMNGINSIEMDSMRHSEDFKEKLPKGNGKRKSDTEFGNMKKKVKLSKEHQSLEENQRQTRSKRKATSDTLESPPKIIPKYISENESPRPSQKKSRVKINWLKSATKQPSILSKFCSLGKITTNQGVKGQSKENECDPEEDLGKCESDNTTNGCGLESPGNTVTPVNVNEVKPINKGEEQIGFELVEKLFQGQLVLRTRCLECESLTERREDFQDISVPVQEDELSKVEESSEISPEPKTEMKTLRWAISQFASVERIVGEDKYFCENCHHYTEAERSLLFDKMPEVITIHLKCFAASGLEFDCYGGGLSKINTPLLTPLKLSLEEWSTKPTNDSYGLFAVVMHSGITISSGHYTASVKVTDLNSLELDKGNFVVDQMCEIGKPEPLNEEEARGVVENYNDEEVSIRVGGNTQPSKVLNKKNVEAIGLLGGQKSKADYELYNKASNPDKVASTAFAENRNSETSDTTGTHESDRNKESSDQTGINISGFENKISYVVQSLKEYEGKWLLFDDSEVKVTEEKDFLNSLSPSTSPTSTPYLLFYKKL
Chain of Cytochrome P450 2C19 (Homo sapiens) (P33261 whole entry, looked up): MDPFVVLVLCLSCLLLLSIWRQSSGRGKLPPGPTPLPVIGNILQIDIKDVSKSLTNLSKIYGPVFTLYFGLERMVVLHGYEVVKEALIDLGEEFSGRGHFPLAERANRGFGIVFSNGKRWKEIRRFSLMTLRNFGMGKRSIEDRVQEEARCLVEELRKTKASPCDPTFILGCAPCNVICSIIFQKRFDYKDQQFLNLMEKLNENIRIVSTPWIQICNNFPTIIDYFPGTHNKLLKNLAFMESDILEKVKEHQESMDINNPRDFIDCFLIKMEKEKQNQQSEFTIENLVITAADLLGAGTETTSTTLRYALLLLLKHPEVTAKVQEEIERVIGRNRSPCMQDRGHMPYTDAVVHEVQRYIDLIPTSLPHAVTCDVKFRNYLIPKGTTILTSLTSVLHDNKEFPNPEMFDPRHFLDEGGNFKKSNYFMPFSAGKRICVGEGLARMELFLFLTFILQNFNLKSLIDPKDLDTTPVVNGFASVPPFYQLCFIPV

COc1ccc(NC(=O)N2CCC3(CC2)CCN(C(=O)c2ccncc2)CC3)cc1
active: Potency [3] 25.1 µM
inactive: Potency [1] > 11.4 µM | activity change, negative = inhibition [2] -0.635% | activity change, negative = inhibition [4] 3.85% | activity, negative = inhibition [5] 4.58% | Potency [6] > 46 µM | Potency [7] | Potency [8] | Potency [9] | outcome [10]

CC(=O)N1CCC2(CCCN(c3cccc(-c4ccccc4)c3)C2)CC1
inactive: Potency [1] > 11.4 µM | activity change, negative = inhibition [2] -12.3% | activity change, negative = inhibition [4] -0.641% | activity, negative = inhibition [5] -8.45% | Potency [6] > 46 µM | Potency [7] | Potency [8] | Potency [9] | outcome [10]
active: Potency [3] 5.01 µM

COC(=O)N1CCC2(CC1)CCN(c1ncccn1)CC2
inactive: Potency [1] > 11.4 µM | activity change, negative = inhibition [2] 3.11% | Potency [3] | activity change, negative = inhibition [4] -23.4% | activity, negative = inhibition [5] -4.92% | Potency [6] > 46 µM | Potency [7] | Potency [8] | Potency [11] | outcome [10]
active: Potency [9] 15.8 µM

O=C(c1ccco1)N1CCC2(CCCN(c3ccccc3)C2)CC1
inactive: Potency [1] > 11.4 µM | activity change, negative = inhibition [2] -6.34% | Potency [3] | activity change, negative = inhibition [4] -15.1% | activity, negative = inhibition [5] -2.43% | Potency [6] > 46 µM | Potency [7] | Potency [8] | Potency [9] | outcome [10]

O=C(Nc1ccccc1)N1CCCC2(CCN(C(=O)c3cnccn3)CC2)C1
inactive: Potency [1] > 11.4 µM | activity change, negative = inhibition [2] 4.4% | Potency [3] | activity change, negative = inhibition [4] 15.7% | activity, negative = inhibition [5] 2.67% | Potency [6] > 46 µM | Potency [7] | Potency [8] | Potency [9] | outcome [10]

COc1ccc(NC(=O)N2CC3(CCN(C(=O)c4ccncc4)CC3)C2)cc1
inactive: Potency [1] > 11.4 µM | activity change, negative = inhibition [2] 0.578% | Potency [3] | activity change, negative = inhibition [4] 10.9% | activity, negative = inhibition [5] 6.73% | Potency [6] > 46 µM | Potency [7] | Potency [8] | Potency [9] | outcome [10]

O=C(Nc1cccc(F)c1)N1CC[C@@]2(CCCN(S(=O)(=O)c3ccccc3)C2)C1
inactive: Potency [1] > 11.4 µM | activity change, negative = inhibition [2] -21% | activity change, negative = inhibition [4] 7.62% | activity, negative = inhibition [5] -7.95% | Potency [6] > 46 µM | Potency [7] | Potency [8] | Potency [9] | outcome [10]
active: Potency [3] 15.8 µM

O=C(c1cccc(F)c1)N1CCC2(CC1)CCN(c1ccc(-c3ccccc3)cc1)CC2
inactive: Potency [1] > 11.4 µM | activity change, negative = inhibition [2] 4.61% | Potency [3] | activity change, negative = inhibition [4] 0.978% | activity, negative = inhibition [5] -7.26% | Potency [6] > 46 µM | Potency [7] | Potency [8] | Potency [11] | outcome [10]
active: Potency [9] 12.6 µM

Cc1noc(C)c1C(=O)N1CCC2(CCN(Cc3nccs3)CC2)CC1
inactive: Potency [1] > 11.4 µM | activity change, negative = inhibition [2] 11.4% | activity change, negative = inhibition [4] -0.611% | Potency [6] > 46 µM | Potency [7] | Potency [8] | outcome [10]
active: Potency [3] 12.6 µM

O=C(c1ccco1)N1CCC[C@@]2(CCN(c3cccc(-c4ccccc4)c3)C2)C1
active: Potency [3] 15.8 µM | Potency [12] 5.01 µM
inactive: Potency [1] > 11.4 µM | activity change, negative = inhibition [2] -1.52% | activity change, negative = inhibition [4] -22.9% | activity, negative = inhibition [5] 3.03% | Potency [6] > 46 µM | outcome [10]

O=C(Nc1ccccc1)N1CCC2(CC1)CCN(C(=O)c1cccc(F)c1)CC2
active: Potency [3] 10 µM | Potency [9] 12.6 µM
inactive: Potency [1] > 11.4 µM | activity change, negative = inhibition [2] 2.8% | activity change, negative = inhibition [4] 14.6% | Potency [6] > 46 µM | Potency [7] | Potency [8] | Potency [11] | activation [13] -13.7% | outcome [10]

COc1ccccc1CCn1c(=O)c(-c2ccc(Cl)cc2)nc2cncnc21
active: Potency [3] 0.631 µM | Potency [12] 3.98 µM | Potency [11] 3.98 µM
inactive: Potency [1] > 11.4 µM | activity change, negative = inhibition [2] 10.2% | activity, negative = inhibition [5] 6.76% | Potency [14] > 9.22 µM | Potency [6] > 46 µM | Potency [7] | Potency [8] | Potency [9] | outcome [10]

O=C(c1cnccn1)N1CCC2(CC1)CCN(c1ccccn1)CC2
inactive: Potency [1] > 11.4 µM | activity change, negative = inhibition [2] -11.4% | Potency [3] | activity change, negative = inhibition [4] -4.5% | activity, negative = inhibition [5] 3.98% | Potency [6] > 46 µM | Potency [7] | Potency [11] | outcome [10]
active: Potency [9] 15.8 µM

Cc1cccc(CNc2nc(-c3ccccc3CN(C)C)nc3ccccc23)c1
active: Potency [3] 3.16 µM
inactive: Potency [1] > 11.4 µM | activity change, negative = inhibition [2] 20.6% | activity change, negative = inhibition [4] -22.2% | activity, negative = inhibition [5] -0.581% | Potency [6] > 46 µM | Potency [7] | Potency [9] | Potency [15] | outcome [10]

N#Cc1cccc(-c2nc(NCc3ccccc3)c3ccccc3n2)c1
active: Potency [3] 0.398 µM | Potency [16] 6.31 µM | Potency [17] 15.8 µM
inactive: Potency [1] > 11.4 µM | activity change, negative = inhibition [2] -14.6% | activity change, negative = inhibition [4] -13.5% | Potency [14] > 46 µM | Potency [6] > 46 µM | Potency [7] | Potency [9] | outcome [10]
